Our source for the growth inhibition, inhibition and outcome values is PubChem BioAssay.

SMILES strings stand for the structures. Where “and” joins values, the source holds several entries; their conditions need not be identical. Equal values may be shown once. A number with no mark means an inactive call. For some assays here: Measured potencies and affinities stand elsewhere. Calls of active or inactive are those of the source. Unless noted, the rule behind the calls is not given here.

Assay [1] in a line: antimalarial activity against Dd2 strain (AID 2302;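 active = growth inhibition above 50% at the single 2 µM test dose, taken to imply half-maximal potency below 2 µM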;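 note: 0% = DMSO untreated growth and 100% = chloroquine plus artemisinin killed control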). As to conditions: P. falciparum Dd2 in RBCs, LDH growth readout, 72 h; at 2 µM; active compounds read high.
Assay [2] can be described thus: human hepatoma cell viability loss – ATP luminescence, cytotoxicity control for P. falciparum antimalarial project, primary screen (AID 2303;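 active = inhibition above 50%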;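 note: 0% = DMSO wells and 100% = digitonin-killed cells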). To be noted: HepG2 viability, 24-48 h, at 10 µM, active compounds read high.
In assay [3] the target is L-lactate dehydrogenase (Plasmodium falciparum (isolate CDC / Honduras)) (UniProt Q27743). Put plainly: PfLDH activity inhibition – cell lysate, 3D7 strain, counter-screen for P. falciparum growth inhibition project (AID 2304).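 Note: 0% = vehicle and 100% = reference inhibitor.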 As to conditions: P. falciparum 3D7 crude extract, LDH APAD/NBT absorbance; at 2 µM; active compounds read high.
Chain of L-lactate dehydrogenase (Plasmodium falciparum (isolate CDC / Honduras)) (Q27743 whole entry, looked up): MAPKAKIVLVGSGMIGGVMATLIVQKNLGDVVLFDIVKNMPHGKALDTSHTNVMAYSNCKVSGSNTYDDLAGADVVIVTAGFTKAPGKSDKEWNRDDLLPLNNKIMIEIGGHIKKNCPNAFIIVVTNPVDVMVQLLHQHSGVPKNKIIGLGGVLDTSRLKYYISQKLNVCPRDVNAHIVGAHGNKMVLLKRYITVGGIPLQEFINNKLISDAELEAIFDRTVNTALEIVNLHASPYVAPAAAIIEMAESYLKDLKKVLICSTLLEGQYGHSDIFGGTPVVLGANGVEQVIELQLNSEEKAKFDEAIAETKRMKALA
The nature of assay [4]: inhibition of 3D7 malaria parasite growth – strain 3D7 (AID 2306).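 Note: 0% = DMSO wells and 100% = chloroquine plus artemisinin control wells.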 To be noted: P. falciparum 3D7 erythrocytic growth, LDH absorbance, 72 h; at 2 µM; active compounds read high.
Assay [5] addresses Calcium-dependent protein kinase 1 (Plasmodium falciparum (isolate 3D7)) (UniProt P62344). Put plainly: PfCDPK1 kinase inhibitors, biochemical, TCAMS library (AID 1159585; cut-off not given, nearly all actives have IC50 up to about 0.98 µM;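 note: inhibitors leave more ATP so luminescence rises with inhibition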). To be noted: recombinant PfCDPK1, Kinase-Glo ATP depletion luminescence. For orientation: Kinase-Glo reads ATP consumption through a luciferase reaction.
In assay [6] the target is Plasmodium falciparum protein kinase 6 (PK6, PF3D7_1337100) (UniProt Q8IDW1). In words: PfPK6 kinase inhibitors, biochemical, TCAMS library (AID 1159586). As to conditions: recombinant PfPK6, Kinase-Glo ATP depletion luminescence.
Chain of Plasmodium falciparum protein kinase 6 (PK6, PF3D7_1337100) (Q8IDW1 1-305): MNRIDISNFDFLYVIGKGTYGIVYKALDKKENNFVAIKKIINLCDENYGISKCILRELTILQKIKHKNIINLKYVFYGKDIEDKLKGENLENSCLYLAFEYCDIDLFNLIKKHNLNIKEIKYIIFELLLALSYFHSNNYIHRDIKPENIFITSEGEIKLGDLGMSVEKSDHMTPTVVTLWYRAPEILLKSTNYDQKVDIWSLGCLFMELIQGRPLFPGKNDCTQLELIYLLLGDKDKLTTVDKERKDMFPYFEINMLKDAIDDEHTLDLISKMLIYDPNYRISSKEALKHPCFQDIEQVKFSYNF
For assay [7], the target named is Protein kinase 7 (PK7), Plasmodium falciparum 3D7 (PF3D7_0213400) (UniProt Q7YTF7). In words: inhibition of Plasmodium PK7 catalytic activity – biochemical, TCAMS antimalarial set, Kinase-Glo luminescence (AID 1159587). To be noted: recombinant PfPK7, Kinase-Glo ATP depletion luminescence.
Chain of Protein kinase 7 (PK7), Plasmodium falciparum 3D7 (PF3D7_0213400) (Q7YTF7 1-343): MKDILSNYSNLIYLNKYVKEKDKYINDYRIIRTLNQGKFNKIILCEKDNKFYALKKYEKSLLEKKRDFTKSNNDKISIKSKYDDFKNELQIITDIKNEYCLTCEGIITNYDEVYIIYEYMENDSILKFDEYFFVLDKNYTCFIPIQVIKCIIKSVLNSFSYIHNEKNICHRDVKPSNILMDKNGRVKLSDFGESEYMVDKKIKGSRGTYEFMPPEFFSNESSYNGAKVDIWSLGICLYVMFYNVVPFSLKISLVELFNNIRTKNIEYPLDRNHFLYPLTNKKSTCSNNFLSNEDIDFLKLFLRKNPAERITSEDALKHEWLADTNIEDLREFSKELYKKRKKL
Assay [8] deals with Calcium-dependent protein kinase 4 (Plasmodium falciparum (isolate 3D7)) (UniProt Q8IBS5). Put plainly: PfCDPK4 kinase inhibitors, biochemical, TCAMS library (AID 1159588; cut-off not given, nearly all actives have IC50 up to about 0.91 µM). To be noted: recombinant PfCDPK4, Kinase-Glo ATP depletion luminescence.
Chain of Calcium-dependent protein kinase 4 (Plasmodium falciparum (isolate 3D7)) (Q8IBS5 whole entry, looked up): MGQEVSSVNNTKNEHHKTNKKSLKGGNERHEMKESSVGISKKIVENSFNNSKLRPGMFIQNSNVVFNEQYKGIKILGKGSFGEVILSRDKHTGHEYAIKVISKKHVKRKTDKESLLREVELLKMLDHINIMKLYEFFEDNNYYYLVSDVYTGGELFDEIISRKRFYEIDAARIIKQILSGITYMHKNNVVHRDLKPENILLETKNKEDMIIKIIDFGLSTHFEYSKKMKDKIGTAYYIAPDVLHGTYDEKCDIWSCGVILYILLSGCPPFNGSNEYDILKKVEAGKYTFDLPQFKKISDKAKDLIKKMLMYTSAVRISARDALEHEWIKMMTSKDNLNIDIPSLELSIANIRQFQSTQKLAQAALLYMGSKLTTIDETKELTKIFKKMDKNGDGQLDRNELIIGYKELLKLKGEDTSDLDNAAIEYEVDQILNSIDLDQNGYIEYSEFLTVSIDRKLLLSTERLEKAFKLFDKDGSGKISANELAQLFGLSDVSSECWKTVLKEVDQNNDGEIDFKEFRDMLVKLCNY

Chain of Calcium-dependent protein kinase 1 (Plasmodium falciparum (isolate 3D7)) (P62344 whole entry, looked up): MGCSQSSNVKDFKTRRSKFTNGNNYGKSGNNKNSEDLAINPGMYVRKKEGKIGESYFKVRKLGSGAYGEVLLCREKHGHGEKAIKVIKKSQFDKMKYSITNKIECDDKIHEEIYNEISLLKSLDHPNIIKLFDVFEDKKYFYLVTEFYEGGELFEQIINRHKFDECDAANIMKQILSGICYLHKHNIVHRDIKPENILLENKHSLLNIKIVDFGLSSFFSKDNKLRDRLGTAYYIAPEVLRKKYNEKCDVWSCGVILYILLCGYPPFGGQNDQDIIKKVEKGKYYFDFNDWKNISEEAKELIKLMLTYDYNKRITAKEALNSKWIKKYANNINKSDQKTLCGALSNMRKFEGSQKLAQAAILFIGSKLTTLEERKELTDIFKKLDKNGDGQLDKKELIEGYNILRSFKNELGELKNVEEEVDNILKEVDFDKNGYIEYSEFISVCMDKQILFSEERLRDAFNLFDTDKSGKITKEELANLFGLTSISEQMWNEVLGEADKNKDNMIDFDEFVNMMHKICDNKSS

As usually defined, the inhibition is the relative decrease from the control value, in per cent. `CC[C@H]1CN2CC[C@H]1C[C@H]2[C@H](O)c1cc(-c2ccc(OC(F)(F)F)cc2)nc2ccc(OC)cc12`: the growth inhibition in assay [1] was 99% (active); in assay [4], 98% (active). For the same compound, the inhibition in assay [2] was 24%; in assay [3] it was 0%. For the same compound, the outcome in assay [5], in assay [6], in assay [7] and in assay [8] was inactive.
For `O=C(/C=C/c1ccc2ccccc2c1)NC1CCC(CN2CCC(c3c[nH]c4ccccc34)CC2)CC1` (configuration not stated), the results for the growth inhibition in assay [1] and in assay [4] were 88% (active) and 100% (active), respectively. For the same compound, the results for the inhibition in assay [2] and in assay [3] were 28% and 4%, respectively. Further, the result in assay [5], in assay [6], in assay [7] and in assay [8] was inactive.
With `Cn1c(C2C[C@H]3CC[C@H](C2)N3CC2CCC(NC(=O)/C=C/c3ccc(Cl)c(Cl)c3)CC2)nc2ccccc21` (some centres not stated), the growth inhibition in assay [1] is 51% (active); in assay [4], 100% (active). For the same compound, the inhibition in assay [2] is 50% (active); in assay [3], 4%. Besides, the outcome in assay [5], in assay [6], in assay [7] and in assay [8] was inactive.
Consider `CO/C=C(/C(=O)OC)c1ccccc1Oc1cc(Oc2ccccc2C#N)ncn1`, for which the growth inhibition in assay [1] and in assay [4] was 98% (active) each time. For the same compound, the figures for the inhibition in assay [2] and in assay [3] were 7% and 3%, respectively. In addition, the outcome in assay [5], in assay [6], in assay [7] and in assay [8] was inactive.
Turning to `c1ccc(C(OCCC2CCN(Cc3cccc4cccnc34)CC2)c2ccccc2)cc1`, the growth inhibition in assay [1] and in assay [4] was 99% (active) each time. The inhibition in assay [2] was 9%; in assay [3], 0%. Besides, the result in assay [5], in assay [6], in assay [7] and in assay [8] was inactive.
With `O=C(Nc1ccc(Oc2ccccc2)cc1)N1CCC(CN2CCC(c3c[nH]c4ccccc34)CC2)CC1`, the figures for the growth inhibition in assay [1] and in assay [4] were 59% (active) and 100% (active), respectively. Besides, the inhibition in assay [2] was 53% (active); in assay [3] it was -1%. For the same compound, the result in assay [5], in assay [6], in assay [7] and in assay [8] was inactive.
With `O=C(NC1CCC(CN2CCC(c3c[nH]c4ccccc34)CC2)CC1)c1cc(-c2ccc(F)cc2F)ccc1O` (configuration not stated), the growth inhibition in assay [1] and in assay [4] was 101% (active) each time. For the same compound, the figures for the inhibition in assay [2] and in assay [3] were 30% and 0%, respectively. For the same compound, the result in assay [5], in assay [6], in assay [7] and in assay [8] was inactive.
On to `COc1ccc(C=CC(=O)NC2CCC(CN3CCC(c4c[nH]c5ccccc45)CC3)CC2)cc1` (configuration not stated), for which the growth inhibition in assay [1] was 60% (active) and 61% (active); in assay [4], 100% (active). In addition, the inhibition in assay [2] was 13% and 30%; in assay [3], -6% and -7%. Moreover, the outcome in assay [5], in assay [6], in assay [7] and in assay [8] was inactive.
`COC(=O)/C=C/c1ccc(C[C@@H](C)NC[C@H](O)c2cccc(C(F)(F)F)c2)cc1`: the growth inhibition in assay [1] was 93% (active); in assay [4], 97% (active). Besides, the inhibition in assay [2] is 41%; in assay [3] it was -6%. The outcome in assay [5], in assay [6], in assay [7] and in assay [8] was inactive.
Regarding `COCCSc1ccc(CC(C)NCC(O)c2cccc(Cl)c2)cc1` (configuration not stated), the growth inhibition was 73% (active) in assay [1] and 97% (active) in assay [4]. Besides, the inhibition in assay [2] was 2%; in assay [3] it was -1%. The outcome in assay [5], in assay [6], in assay [7] and in assay [8] was inactive.
Take `O=C1NCN(c2ccc(O)cc2)C12CCN(CCCC(c1ccc(F)cc1)c1ccc(F)cc1)CC2`: the growth inhibition in assay [1] was 34%; in assay [4], 94% (active). Besides, the figures for the inhibition in assay [2] and in assay [3] were 20% and 2%, respectively. Besides, the outcome in assay [5], in assay [6], in assay [7] and in assay [8] was inactive.
Take `CCCCCCC(C)c1cc(O)c2c(c1)OC(C)(C)c1ccncc1-2` (configuration not stated): the growth inhibition in assay [1] is 61% (active); in assay [4], 100% (active). In addition, the values for the inhibition in assay [2] and in assay [3] were -3% and -4%, respectively. Also, the result in assay [5], in assay [6], in assay [7] and in assay [8] was inactive.
Take `COC(=O)c1ccc(CC(C)NCC(O)c2cccc(C(F)(F)F)c2)cc1F` (configuration not stated): the growth inhibition is 47% in assay [1] and 82% (active) in assay [4]. The inhibition in assay [2] is 1%; in assay [3] it was 7%. The outcome in assay [5], in assay [6], in assay [7] and in assay [8] was inactive.
Consider `O=c1c2ccccc2nc(C=Cc2ccc([N+](=O)[O-])cc2)n1-c1ccccn1`, for which the growth inhibition was 96% (active) in assay [1] and 98% (active) in assay [4]. Besides, the inhibition was 5% in assay [2] and -1% in assay [3]. For the same compound, the result in assay [5], in assay [6], in assay [7] and in assay [8] was inactive.
Regarding `S=C(NCCc1ccc(Cl)cc1)N1CCC(CN2CCC(c3c[nH]c4ccccc34)CC2)CC1`, the values for the growth inhibition in assay [1] and in assay [4] were 7% and 90% (active), respectively. In addition, the results for the inhibition in assay [2] and in assay [3] were 31% and 0%, respectively. Also, the result in assay [5], in assay [6], in assay [7] and in assay [8] was inactive.
Turning to `COC(=O)c1ccc(CC(C)NCC(O)c2ccccc2Cl)cc1` (configuration not stated), the growth inhibition in assay [1] is 55% (active); in assay [4], 94% (active). Further, the inhibition in assay [2] and in assay [3] was 1% throughout. Also, the result in assay [5], in assay [6], in assay [7] and in assay [8] was inactive.
`N[C@@H](CCN1CCC(c2cccc(O)c2)CC1)Cc1ccc(F)c(F)c1`: the values for the growth inhibition in assay [1] and in assay [4] were 0% and 92% (active), respectively. Also, the inhibition was 25% in assay [2] and -3% in assay [3]. Moreover, the result in assay [5], in assay [6], in assay [7] and in assay [8] was inactive.
`O=C(/C=C/c1c(Cl)cccc1Cl)NC1CCC(CN2[C@@H]3CC[C@H]2CC(c2c[nH]c4ccccc24)C3)CC1` (some centres not stated): the growth inhibition was 18% in assay [1] and 95% (active) in assay [4]. Further, the inhibition in assay [2] was 40%; in assay [3] it was -1%. Moreover, the result in assay [5], in assay [6], in assay [7] and in assay [8] was inactive.
As to `Cc1ccc(C2(O)C[C@H]3CC[C@@H](C2)N3C)cc1` (some centres not stated), the growth inhibition in assay [1] is 16%; in assay [4], 92% (active). The values for the inhibition in assay [2] and in assay [3] were -6% and -4%, respectively. Moreover, the outcome in assay [5], in assay [6], in assay [7] and in assay [8] was inactive.
